Data taken from PubChem BioAssay AID686979 (National Center for Advancing Translational Sciences (NCATS), 2013).
Out of some 420,000 compounds screened, about 50,000 (12%) were called active. Roughly 26% stayed inconclusive and do not appear here. Calls come from the whole dose curve; as a rule, active = well fitted inhibition curve with a large enough effect; inconclusive = small, poorly fitted or top-dose-only effect; inactive = flat fitted curve, though single readings scatter. Shown is part of a subset that was picked to be rich in actives. Where a call stands in place of a potency, no number is given.
Potency is the fitted concentration of half-maximal effect.

Experiment: qHTS for Inhibitors of human tyrosyl-DNA phosphodiesterase 1 (TDP1): qHTS in cells in presence of CPT; note: nearly all actives have a fitted effect of over 55% in size
Details: chicken DT40 Tdp1-/-;hTDP1 cells + 20 nM CPT, ATP luminescence, 48 h; series mostly up to 46.2 µM
How it was run: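 Chicken DT40 Tdp1-/- cells complemented with human TDP1, 400 cells/well, exposed to compounds plus 20 nM camptothecin for at least 48 h at 37 C; viability read as ATP content by CellTiter-Glo luminescence.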
With `Cc1csc(NC(=O)CSc2nnc(-c3cccnc3)o2)n1` the Potency was “inactive”.
In the case of `COc1ccc(S(=O)(=O)N(CCCN2CCCC2=O)Cc2cc3c(C)ccc(C)c3[nH]c2=O)cc1`, the Potency is reported as “inactive”.
In the case of `COc1ccc(S(=O)(=O)N2CCC(C(=O)NCc3ccco3)CC2)cc1C`, the Potency is reported as “inactive”.
In the case of `Cc1csc2nc(COC(=O)c3ccc(NC(=O)COc4ccccc4F)cc3)cc(=O)n12`, the Potency is reported as 18.4 µM (active).
In the case of `CCOc1ccc(-n2nc3ccc(NC(=O)c4ccc(OC)c(Cl)c4)cc3n2)cc1`, the Potency is reported as “inactive”.
For `COc1ccc(-c2cc(C(=O)N(C)CC(=O)Nc3ccccc3Cl)c3ccccc3n2)cc1OC`, the Potency was 20.6 µM (active).
With `CCN(C(=O)c1cc([N+](=O)[O-])ccc1NCc1cccnc1)c1ccccc1` the Potency was “inactive”.
With `CC1(C)S[C@@H]2[C@H](NC(=O)COc3ccccc3)C(=O)N2C1C(=O)OCc1ccccc1` (some centres undefined) the Potency was “inactive”.
In the case of `Cc1cccc(C)c1OCCN1CCOCC1`, the Potency is reported as “inactive”.
For `CS(=O)(=O)N1CCC2(CC1)CN(Cc1ccccc1)C2`, the Potency was “inactive”.
For `Cn1c(=O)c2c(-c3ccccc3Br)n(Cc3ccccc3)cc2n(C)c1=O`, the Potency was 20.6 µM (active).
For `CS(=O)(=O)Nc1cccc(C2=NN(C(=O)c3cccc(F)c3)C(c3cccs3)C2)c1` (centres undefined), the Potency was 23.1 µM (active).
In the case of `COc1cccc(-c2cccc(NC(=O)C3CCN(C4CCC4)CC3)c2)c1`, the Potency is reported as “inactive”.
With `CCN(CC)S(=O)(=O)c1ccc(N2CCOCC2)c(NC(=O)C2COc3ccccc3O2)c1` (centres undefined) the Potency was 18.4 µM (active).
For `COC(=O)c1sccc1NC(=O)c1ccc(Cl)cc1`, the Potency was “inactive”.
With `COc1ccc(CNC(=O)C2CCN(C(=O)c3ccccc3)CC2)cc1` the Potency was “inactive”.
For `COc1ccc(S(=O)(=O)N2CCC(C(=O)OCC(=O)c3ccccc3)CC2)cc1[N+](=O)[O-]`, the Potency was “inactive”.
In the case of `O=c1cc(-c2ccccc2)[nH]c2cc(F)ccc12`, the Potency is reported as 0.92 µM (active).
In the case of `COc1cc(CN2CCC(C(N)=O)CC2)ccc1OCc1ccccc1`, the Potency is reported as “inactive”.
With `COc1ccc(S(=O)(=O)NCCSc2nnnn2-c2ccccc2)cc1` the Potency was “inactive”.
In the case of `COc1cccc(C(O)c2nc3ccccc3n2C)c1` (centres undefined), the Potency is reported as “inactive”.
With `CC1=C(C(=O)Nc2ccccc2)C(c2ccc(C)cc2)n2nc(SCc3ccccc3C)nc2N1` (centres undefined) the Potency was “inactive”.
With `O=C(Nc1ccc(Cl)cn1)c1ccccc1-c1ccccc1` the Potency was “inactive”.
For `CS(=O)(=O)N1CCCC(C(=O)Nc2ccccc2C(F)(F)F)C1` (centres undefined), the Potency was “inactive”.
In the case of `COc1cccc(CN(C)CC(O)COC(c2ccccc2)c2ccccc2C)c1` (centres undefined), the Potency is reported as 20.6 µM (active).
For `O=C(Nc1ccccc1)/C(=C/c1ccc([N+](=O)[O-])cc1)NC(=O)c1ccccc1`, the Potency was “inactive”.
For `CCc1ccc(NC(=O)Cn2nc(C)c([N+](=O)[O-])c2C)cc1`, the Potency was “inactive”.
For `Cc1ccccc1NC(=O)CCNS(=O)(=O)c1ccc2[nH]c(=O)oc2c1`, the Potency was “inactive”.
With `CCOc1ccc(S(=O)(=O)c2cn(Cc3ccccc3)c3ccc(OCC)cc3c2=O)cc1` the Potency was 13 µM (active).
For `CCOCCCNC(=O)C(NC(=O)CNC(=O)c1ccccc1)c1ccc(C)cc1` (centres undefined), the Potency was “inactive”.
In the case of `CCOC(=O)N1CCN(C(=O)C2CCCN(c3ncnc4c3sc3cccc(F)c34)C2)CC1` (centres undefined), the Potency is reported as “inactive”.
With `COc1ccc(OCC(=O)Nc2cc(C)c(Cl)cc2OC)c([N+](=O)[O-])c1` the Potency was “inactive”.
With `O=C(COC(=O)c1n[nH]c2ccccc12)Nc1ccccc1Br` the Potency was “inactive”.
In the case of `CC(C)Cn1c(=O)c2ccccc2n2c(CCC(=O)NCc3ccccn3)nnc12`, the Potency is reported as “inactive”.
In the case of `Cc1cc(NC(=O)CCC(=O)N(CC(=O)NC2CCCC2)c2ccc(F)cc2)no1`, the Potency is reported as “inactive”.
In the case of `O=c1ccn([C@@H]2O[C@H](COP(=O)(O)OP(=O)(O)OP(=O)(O)O)[C@@H](O)[C@H]2O)c(=O)[nH]1`, the Potency is reported as “inactive”.
For `CC(=O)NS(=O)(=O)c1ccc2c(c1)Cc1cc(S(=O)(=O)NC(C)=O)ccc1-2`, the Potency was “inactive”.
In the case of `Cc1cccc(C)c1OCC(=O)NC(Cc1c[nH]c2ccccc12)C(=O)O` (centres undefined), the Potency is reported as “inactive”.
In the case of `COc1ccc(CCNC(=O)CSc2nnc(CNC(=O)c3cccs3)o2)cc1OC`, the Potency is reported as “inactive”.
With `COC(=O)N/N=C/c1c[n+]([O-])c2ccccc2[n+]1[O-]` the Potency was “inactive”.
In the case of `NS(=O)(=O)c1cccnc1Nc1cccc(Cl)c1`, the Potency is reported as “inactive”.
With `O=C(Nc1c(-c2ccc(F)cc2)nc2ccccn12)c1cccc(F)c1` the Potency was 20.6 µM (active).
In the case of `OCC[C@H]1C[C@H](O)[C@@H](O)[C@]2(Cc3ccccc3CO2)O1`, the Potency is reported as “inactive”.
For `CC(C)c1ccc(NC(=O)C2CCN(c3nc(-c4ccc(C(C)C)cc4)no3)CC2)cc1`, the Potency was 13 µM (active).
With `O=C1NC(O)CCN1C1CC(O)C(CO)O1` (centres undefined) the Potency was “inactive”.
For `O=C(Nc1cc(C(F)(F)F)ccc1Cl)c1cc2nc(-c3ccc4c(c3)OCO4)cc(C(F)(F)F)n2n1`, the Potency was “inactive”.
In the case of `C=CCN(CC=C)C(=O)COC(=O)c1n[nH]c2ccccc12`, the Potency is reported as “inactive”.
For `Cn1c(=O)n(Cc2c(F)cccc2Cl)c(=O)c2c1nc1n2CCN1c1ccc(F)cc1`, the Potency was “inactive”.
With `Cc1ccc2c(c1)C1CN(C)CCC1N2C(=O)c1ccccc1NS(=O)(=O)c1ccc(F)cc1C` (centres undefined) the Potency was “inactive”.
For `O=C(CCCCn1c(=O)c2ccccc2n(CC(=O)Nc2cccc(C(F)(F)F)c2)c1=O)NCc1ccc2c(c1)OCO2`, the Potency was 18.4 µM (active).
In the case of `CN(C)C(=O)[C@@H]1C[C@@H](Sc2nc3ccccc3[nH]2)CN1Cc1ccc(Cl)cc1`, the activity change, negative = growth inhibition is reported as 0.0416% [at 9.04 µM] (inactive).
For `CC(=O)c1cccc(NC(=S)N2CCN(S(C)(=O)=O)CC2)c1`, the Potency was “inactive”.
With `CCCOC(=O)c1c(NC(=O)c2cc3nc(-c4ccc(OC)cc4)cc(C(F)(F)F)n3n2)sc2c1CCCC2` the Potency was “inactive”.
In the case of `COCCCNc1nc2c(-c3cccc(C(F)(F)F)c3)nnn2c2ccccc12`, the Potency is reported as “inactive”.
With `COc1ccc(S(=O)(=O)Nc2ccc3c(c2)OCO3)cc1Cl` the Potency was “inactive”.
For `Cc1ccc(S(=O)(=O)N2CCN(C(=O)N3CCOCC3)CC2)c(C)c1`, the Potency was “inactive”.
With `CCCCNC(=O)N(O)C1N(/N=C/c2ccc(N(C)C)cc2)C(=S)SC1(C)C` (centres undefined) the Potency was “inactive”.
For `CCN1CCN(CCNC(=O)c2ccc3c(c2)NC(=O)/C(=C\c2cccc(Cl)c2)S3)CC1`, the Potency was 23.1 µM (active).
In the case of `CCN(CC(=O)Nc1ccc2c(c1)OCCO2)Cc1cc(=O)oc2cc(C)c(C)cc12`, the Potency is reported as “inactive”.
In the case of `CC(C)Cc1ccc(C(C)C(=N)N)cc1` (centres undefined), the Potency is reported as 7.31 µM (active).
With `Cc1nn(-c2ccccc2)c2c1C(c1ccc(F)cc1)C(C#N)=C(N)O2` (centres undefined) the Potency was “inactive”.
With `CC(NS(=O)(=O)c1ccccc1)c1n[nH]c(=S)n1-c1ccccc1` (centres undefined) the Potency was “inactive”.
For `CCOc1cc(/C=N/NC(=O)c2ccncc2)cc(Br)c1O`, the Potency was “inactive”.
In the case of `Cc1sc2nc(SCC(N)=O)n(C)c(=O)c2c1C`, the Potency is reported as “inactive”.
With `COc1ccc(/C=N/NC(=O)CNC(=O)c2ccc(S(=O)(=O)N3CCCC3)cc2)c(OC)c1` the Potency was “inactive”.
For `Cc1cccc(OCC(=O)NCCCNC(=O)c2ccccn2)c1`, the Potency was “inactive”.
With `COc1ccccc1CNC(=O)CCCCn1c(=O)c2ccccc2n(CC(=O)Nc2cc(Cl)ccc2C)c1=O` the Potency was 18.4 µM (active).
With `O=C(N/N=C/c1ccco1)c1csc2c1CCCC2` the Potency was “inactive”.
In the case of `Nc1cccc(OCCCCCOc2cccc(N)c2)c1`, the Potency is reported as “inactive”.
In the case of `CCOC(=O)C1CCN(C(=O)CC2C(=O)N(Cc3ccccc3)C(C)c3nc4ccccc4n32)CC1` (centres undefined), the Potency is reported as “inactive”.
For `Cn1c(CNC(=O)c2ccco2)nnc1SCC(=O)N1CCN(c2ccccc2)CC1`, the Potency was “inactive”.
In the case of `CCOc1ccccc1NC(=O)CSc1ncc(S(=O)(=O)c2ccc(C(C)(C)C)cc2)c(=O)[nH]1`, the Potency is reported as “inactive”.
In the case of `CC(C)=CCC/C(C)=C/CC/C(C)=C/CC/C(C)=C/CO`, the Potency is reported as “inactive”.
With `Cc1ccc(-c2noc(CSc3nnnn3-c3ccccc3)n2)cc1` the Potency was “inactive”.
In the case of `CSc1cccc(NC(=O)CSc2ccccc2)c1`, the Potency is reported as “inactive”.
For `COc1cccc(CNC(=O)CN(C)S(=O)(=O)c2ccc3c(c2)c(=O)n(C)c(=O)n3C)c1`, the Potency was “inactive”.
In the case of `O=C(NCc1ccco1)c1ccc(NS(=O)(=O)c2cccc([N+](=O)[O-])c2)cc1`, the Potency is reported as “inactive”.
With `COc1ccc(/C=C2\NC(=O)[C@@H]3Cc4ccccc4CN3C2=O)cc1` the activity change, negative = growth inhibition was -14.1% [at 9.04 µM] (inactive).
With `CCOC(=O)c1c(NC(=O)COc2cc(C)ccc2C(C)C)sc(C)c1C` the Potency was “inactive”.
In the case of `CCCOC(=O)c1[nH]c2c(c1C)C(=O)CC(c1cc(OC)c(OC)c(OC)c1)C2` (centres undefined), the Potency is reported as 9.2 µM (active).
In the case of `O=C(NCC(=O)N(CC1CCCO1)C(C(=O)NC1CCCCC1)c1ccccc1)c1ccco1` (centres undefined), the Potency is reported as “inactive”.
In the case of `Cc1cccc(NC(=O)c2nnn(-c3cccc(C(F)(F)F)c3)c2N)c1`, the Potency is reported as “inactive”.
In the case of `O=C(Nc1ccc(Cl)cc1)c1cnn2c1NC(=C1CC1)C=C2C(F)F`, the Potency is reported as “inactive”.
In the case of `O=C(c1ccc(F)cc1)c1cn(Cc2ccc(F)cc2)c2cc3c(cc2c1=O)OCCO3`, the Potency is reported as “inactive”.
In the case of `COCCCNc1nc2c(-c3cccc(C)c3)nnn2c2ccc(Cl)cc12`, the Potency is reported as 11.6 µM (active).
With `CCOC(=O)C1=CC[C@@H](c2ccccc2)N(S(=O)(=O)c2ccc(C)cc2)[C@H]1c1cccc(OC)c1` the Potency was 23.1 µM (active).
With `CCOC(=O)c1nnn2c3ccccc3c(=O)n(C)c12` the Potency was “inactive”.
With `Cc1ccc(-n2c(C)nnc2SCC(=O)NC2CC2)cc1` the Potency was “inactive”.
With `COc1cccc(CN2CCC(C(=O)NC(c3ccc4c(c3)OCO4)c3ccccn3)CC2)c1` (centres undefined) the Potency was “inactive”.
In the case of `CCCCn1c(SCc2ncc(-c3ccccc3)o2)nc2cc(S(N)(=O)=O)ccc21`, the Potency is reported as 11.6 µM (active).
In the case of `CCCCc1nc2ccccc2c(NC(=O)CN2CCN(C)CC2)c1CCC`, the Potency is reported as “inactive”.
With `CCCc1nn2c(=O)cc(CSCC(=O)Nc3cccc(C)c3)nc2s1` the Potency was “inactive”.
In the case of `O=C(Cc1ccc(NC(=O)C2CCCN(C(=O)C3CCCCC3)C2)cc1)Nc1cccc(C(=O)N2CCCCC2)c1` (centres undefined), the Potency is reported as “inactive”.
In the case of `Cc1[nH]c2c(C(=O)NCC3Cc4cccc(-c5cccnc5)c4O3)cccc2c1C` (centres undefined), the activity change, negative = growth inhibition is reported as -3.45% [at 9.04 µM] (inactive).
For `COc1ccc(-n2nc3c(c2NC(=O)c2ccc(N4C(=O)CCC4=O)cc2)CSC3)cc1`, the Potency was “inactive”.
With `Cc1ccc(NC(=O)CN2C(=O)NC(C)(c3ccc(Cl)cc3)C2=O)c(Br)c1` (centres undefined) the Potency was “inactive”.
For `CCc1ccc(Nc2nn3c(=O)c4cc5c(cc4nc3s2)OCO5)cc1`, the Potency was “inactive”.
For `CCOc1ccccc1-c1cc(C(=O)N2CCOCC2)c2ccccc2n1`, the Potency was “inactive”.
For `COCCNC(=O)c1cc(-c2cccc(Cl)c2)on1`, the Potency was “inactive”.
In the case of `Cc1c(NC(=S)NCc2ccc(F)cc2)cccc1[N+](=O)[O-]`, the Potency is reported as 20.6 µM (active).
For `COc1ccc(N2CC(C(=O)NCCS(=O)(=O)N3CCN(c4ccccc4)CC3)CC2=O)cc1` (centres undefined), the Potency was “inactive”.
In the case of `CCOC(=O)c1cc(-c2ccc(F)cc2)n(CC(=O)NCc2ccccn2)c1C`, the Potency is reported as “inactive”.
For `Cc1ccccc1CN1CCC(CNC(=O)c2c(C)oc3ncnc(N4CCCCC4)c23)CC1`, the Potency was “inactive”.
For `O=[N+]([O-])c1cc(S(=O)(=O)Nc2cccc(Cl)c2)ccc1N=Nc1c(O)[nH]c2ccccc12`, the Potency was 20.6 µM (active).
